# Publication PMC7862700, “An all-to-all approach to the identification of sequence-specific readers for epigenetic DNA modifications on cytosine”
# Legend:
# Test in all cases: DAPPL (digital affinity profiling via proximity ligation, sequencing); 10 mM Tris-HCl pH 7.5, 50 mM NaCl, 1 mM DTT, 4% glycerol, room temperature, 30 min; GST-TFs on glutathione beads, 16-mer random dsDNA library, 0.1% formaldehyde crosslink after washing; high values mean tight binding
# FEV = molecular target: T1, FEV (Homo sapiens, UniProt Q99581 1-238); conditions: protein: recombinant; tags: N-terminal GST; dsDNA, one strand shown
# T1 sequence: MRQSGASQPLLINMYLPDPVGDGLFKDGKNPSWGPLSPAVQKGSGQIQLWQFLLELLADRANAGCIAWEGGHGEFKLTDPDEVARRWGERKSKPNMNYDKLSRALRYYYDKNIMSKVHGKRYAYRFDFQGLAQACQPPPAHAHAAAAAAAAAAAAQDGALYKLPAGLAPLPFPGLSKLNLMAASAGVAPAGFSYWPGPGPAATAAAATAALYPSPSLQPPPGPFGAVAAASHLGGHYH
# In short: (§1)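 Sequencing on an Illumina NextSeq500 followed washing, crosslinking with 0.1% formaldehyde, proximity ligation (BsaI/T4 ligase, 1 h, 37 °C) and PCR amplification of pools that had been incubated for 30 min at room temperature with 200 nmole of a random double-stranded 16-mer DNA library in Tris/NaCl/DTT/glycerol buffer. Each pool held DNA-barcoded human transcription factors, expressed in yeast as GST fusions and captured on glutathione beads, plus a tag-only sample. Binding signal is a hexamer's read frequency for a factor divided by its frequency in the tag-only sample.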
# ETV5 = ETV5 (Homo sapiens, UniProt P41161 1-510); conditions: protein: recombinant; tags: N-terminal GST; dsDNA, one strand shown
# Sequence of ETV5 (P41161 whole entry): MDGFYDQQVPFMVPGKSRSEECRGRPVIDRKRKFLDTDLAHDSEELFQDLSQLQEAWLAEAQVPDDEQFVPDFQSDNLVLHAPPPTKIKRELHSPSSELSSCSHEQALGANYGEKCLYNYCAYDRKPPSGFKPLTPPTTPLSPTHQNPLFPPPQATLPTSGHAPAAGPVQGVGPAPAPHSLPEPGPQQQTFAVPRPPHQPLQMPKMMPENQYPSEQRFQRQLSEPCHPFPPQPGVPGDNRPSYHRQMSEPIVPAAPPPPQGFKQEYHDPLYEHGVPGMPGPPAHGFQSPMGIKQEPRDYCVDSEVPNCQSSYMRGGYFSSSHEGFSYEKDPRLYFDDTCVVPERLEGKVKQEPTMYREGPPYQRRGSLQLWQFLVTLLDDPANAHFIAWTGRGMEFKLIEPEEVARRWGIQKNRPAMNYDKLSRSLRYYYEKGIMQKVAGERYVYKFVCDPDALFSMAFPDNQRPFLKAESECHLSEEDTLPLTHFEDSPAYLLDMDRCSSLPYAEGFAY
# In short: as §1
# HSF1 = HSF1 (Homo sapiens, UniProt Q00613 1-529); conditions: protein: recombinant; tags: N-terminal GST; chain copies: 3; dsDNA, one strand shown
# Sequence of HSF1 (Q00613 whole entry): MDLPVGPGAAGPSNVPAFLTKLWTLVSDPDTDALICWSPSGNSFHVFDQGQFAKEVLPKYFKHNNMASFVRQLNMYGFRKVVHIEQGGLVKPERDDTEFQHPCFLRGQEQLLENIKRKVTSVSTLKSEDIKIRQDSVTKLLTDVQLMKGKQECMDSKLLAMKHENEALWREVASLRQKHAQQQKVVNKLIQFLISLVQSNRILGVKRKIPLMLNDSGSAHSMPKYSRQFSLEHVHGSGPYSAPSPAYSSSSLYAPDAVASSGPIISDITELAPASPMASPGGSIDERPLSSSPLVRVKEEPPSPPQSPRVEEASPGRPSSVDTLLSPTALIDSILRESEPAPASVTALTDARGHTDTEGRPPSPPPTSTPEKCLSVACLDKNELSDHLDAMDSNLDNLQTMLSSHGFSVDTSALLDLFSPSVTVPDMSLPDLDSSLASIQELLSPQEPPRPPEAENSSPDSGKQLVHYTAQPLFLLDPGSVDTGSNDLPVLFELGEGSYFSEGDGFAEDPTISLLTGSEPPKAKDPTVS
# In short: as §1
# SPIC = molecular target: T2, SPIC (Homo sapiens, UniProt Q8N5J4 1-248); conditions: protein: recombinant; tags: N-terminal GST; dsDNA, one strand shown
# T2 sequence: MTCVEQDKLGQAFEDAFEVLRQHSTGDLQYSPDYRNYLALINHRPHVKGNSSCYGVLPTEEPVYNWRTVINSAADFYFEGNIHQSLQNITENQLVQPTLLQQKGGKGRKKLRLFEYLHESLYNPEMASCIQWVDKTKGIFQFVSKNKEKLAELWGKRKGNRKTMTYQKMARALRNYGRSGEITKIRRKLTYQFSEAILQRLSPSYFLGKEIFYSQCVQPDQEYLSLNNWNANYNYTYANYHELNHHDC
# In short: as §1
# ELF4 = ELF4 (Homo sapiens, UniProt Q99607 1-663); conditions: protein: recombinant; tags: N-terminal GST; dsDNA, one strand shown
# Sequence of ELF4 (Q99607 whole entry): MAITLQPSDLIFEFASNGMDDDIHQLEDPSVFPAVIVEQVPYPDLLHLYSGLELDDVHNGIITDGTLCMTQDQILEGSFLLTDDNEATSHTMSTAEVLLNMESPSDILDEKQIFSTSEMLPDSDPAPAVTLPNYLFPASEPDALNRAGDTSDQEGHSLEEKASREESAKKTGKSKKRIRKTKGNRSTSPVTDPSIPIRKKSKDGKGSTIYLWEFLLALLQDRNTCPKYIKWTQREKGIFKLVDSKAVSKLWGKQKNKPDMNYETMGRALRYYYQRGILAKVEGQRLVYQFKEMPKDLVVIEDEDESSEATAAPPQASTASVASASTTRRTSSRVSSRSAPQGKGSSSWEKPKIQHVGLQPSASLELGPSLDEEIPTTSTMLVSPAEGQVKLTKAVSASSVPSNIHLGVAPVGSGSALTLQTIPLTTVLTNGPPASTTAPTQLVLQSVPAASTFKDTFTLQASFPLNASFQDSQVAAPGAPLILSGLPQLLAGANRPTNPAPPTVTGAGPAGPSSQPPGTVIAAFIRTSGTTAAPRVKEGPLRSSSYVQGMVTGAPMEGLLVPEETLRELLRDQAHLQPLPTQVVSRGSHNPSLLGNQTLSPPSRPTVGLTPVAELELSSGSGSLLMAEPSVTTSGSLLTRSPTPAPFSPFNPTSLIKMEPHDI
# In short: as §1
# ELK4 = molecular target: T3, ELK4 (Homo sapiens, UniProt P28324-2 1-405); conditions: protein: recombinant; tags: N-terminal GST; dsDNA, one strand shown
# T3 sequence: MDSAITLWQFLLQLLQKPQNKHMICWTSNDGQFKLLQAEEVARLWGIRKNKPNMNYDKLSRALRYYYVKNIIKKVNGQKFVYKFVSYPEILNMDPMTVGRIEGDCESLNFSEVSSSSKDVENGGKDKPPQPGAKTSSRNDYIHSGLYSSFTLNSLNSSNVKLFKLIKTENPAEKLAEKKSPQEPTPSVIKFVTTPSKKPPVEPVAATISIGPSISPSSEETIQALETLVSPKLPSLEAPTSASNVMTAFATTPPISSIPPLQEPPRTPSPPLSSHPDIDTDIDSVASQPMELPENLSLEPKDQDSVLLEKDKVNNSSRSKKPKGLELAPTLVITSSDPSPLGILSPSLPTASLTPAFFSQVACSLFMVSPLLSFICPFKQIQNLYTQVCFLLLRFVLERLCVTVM
# In short: as §1
# ETV2 = molecular target: T4, ETV2 (Homo sapiens, UniProt O00321 1-342); conditions: protein: recombinant; tags: N-terminal GST; dsDNA, one strand shown
# T4 sequence: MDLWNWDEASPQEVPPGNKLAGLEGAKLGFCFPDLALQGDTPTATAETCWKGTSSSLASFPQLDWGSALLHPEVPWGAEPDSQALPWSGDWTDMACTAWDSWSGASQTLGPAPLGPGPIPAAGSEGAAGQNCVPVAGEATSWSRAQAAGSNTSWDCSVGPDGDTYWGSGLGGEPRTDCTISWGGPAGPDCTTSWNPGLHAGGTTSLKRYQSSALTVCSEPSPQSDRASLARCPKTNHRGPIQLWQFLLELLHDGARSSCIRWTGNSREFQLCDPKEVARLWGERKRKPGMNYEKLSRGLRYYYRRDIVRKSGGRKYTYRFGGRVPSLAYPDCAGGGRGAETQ
# In short: as §1
# ELF3 = molecular target: T5, ELF3 (Homo sapiens, UniProt P78545 1-371); conditions: protein: recombinant; tags: N-terminal GST; dsDNA, one strand shown
# T5 sequence: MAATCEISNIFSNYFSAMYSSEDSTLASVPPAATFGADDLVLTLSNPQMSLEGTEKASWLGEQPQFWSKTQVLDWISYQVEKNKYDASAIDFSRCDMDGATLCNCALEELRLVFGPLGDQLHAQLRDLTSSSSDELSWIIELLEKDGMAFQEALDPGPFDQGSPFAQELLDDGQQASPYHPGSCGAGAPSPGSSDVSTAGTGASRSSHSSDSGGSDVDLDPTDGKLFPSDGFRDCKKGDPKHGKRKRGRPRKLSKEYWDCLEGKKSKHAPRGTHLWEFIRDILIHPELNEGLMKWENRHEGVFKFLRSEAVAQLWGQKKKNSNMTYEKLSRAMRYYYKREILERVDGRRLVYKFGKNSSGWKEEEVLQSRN
# In short: as §1
# CRX = CRX (Homo sapiens, UniProt O43186 1-299); conditions: protein: recombinant; tags: N-terminal GST; dsDNA, one strand shown
# Sequence of CRX (O43186 whole entry): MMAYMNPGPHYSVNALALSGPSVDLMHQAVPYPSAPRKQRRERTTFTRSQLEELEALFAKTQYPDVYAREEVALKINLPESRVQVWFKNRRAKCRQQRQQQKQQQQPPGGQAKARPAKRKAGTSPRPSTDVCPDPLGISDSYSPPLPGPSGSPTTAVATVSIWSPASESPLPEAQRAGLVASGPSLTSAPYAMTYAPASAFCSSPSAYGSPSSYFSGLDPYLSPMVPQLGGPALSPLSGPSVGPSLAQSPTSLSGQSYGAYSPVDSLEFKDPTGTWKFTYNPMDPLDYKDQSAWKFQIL
# In short: as §1
# ETV1 = ETV1 (Homo sapiens, UniProt P50549 1-477); conditions: protein: recombinant; tags: N-terminal GST; dsDNA, one strand shown
# Sequence of ETV1 (P50549 whole entry): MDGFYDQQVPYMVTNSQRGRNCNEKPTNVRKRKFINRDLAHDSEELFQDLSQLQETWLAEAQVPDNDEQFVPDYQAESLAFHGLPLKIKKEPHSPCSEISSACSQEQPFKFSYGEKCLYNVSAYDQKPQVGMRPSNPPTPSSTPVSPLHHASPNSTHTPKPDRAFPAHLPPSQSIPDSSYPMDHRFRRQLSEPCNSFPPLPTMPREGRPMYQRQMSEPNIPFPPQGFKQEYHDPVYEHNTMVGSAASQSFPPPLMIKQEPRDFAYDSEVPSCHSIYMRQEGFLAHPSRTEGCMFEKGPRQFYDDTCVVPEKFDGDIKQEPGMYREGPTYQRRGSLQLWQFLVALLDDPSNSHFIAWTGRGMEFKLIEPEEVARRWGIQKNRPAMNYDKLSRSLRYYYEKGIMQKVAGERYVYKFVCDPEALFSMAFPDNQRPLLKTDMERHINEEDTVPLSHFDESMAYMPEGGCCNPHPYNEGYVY
# In short: as §1
# ERF = molecular target: T6, ERF (Homo sapiens, UniProt P50548 1-548); conditions: protein: recombinant; tags: N-terminal GST; dsDNA, one strand shown
# T6 sequence: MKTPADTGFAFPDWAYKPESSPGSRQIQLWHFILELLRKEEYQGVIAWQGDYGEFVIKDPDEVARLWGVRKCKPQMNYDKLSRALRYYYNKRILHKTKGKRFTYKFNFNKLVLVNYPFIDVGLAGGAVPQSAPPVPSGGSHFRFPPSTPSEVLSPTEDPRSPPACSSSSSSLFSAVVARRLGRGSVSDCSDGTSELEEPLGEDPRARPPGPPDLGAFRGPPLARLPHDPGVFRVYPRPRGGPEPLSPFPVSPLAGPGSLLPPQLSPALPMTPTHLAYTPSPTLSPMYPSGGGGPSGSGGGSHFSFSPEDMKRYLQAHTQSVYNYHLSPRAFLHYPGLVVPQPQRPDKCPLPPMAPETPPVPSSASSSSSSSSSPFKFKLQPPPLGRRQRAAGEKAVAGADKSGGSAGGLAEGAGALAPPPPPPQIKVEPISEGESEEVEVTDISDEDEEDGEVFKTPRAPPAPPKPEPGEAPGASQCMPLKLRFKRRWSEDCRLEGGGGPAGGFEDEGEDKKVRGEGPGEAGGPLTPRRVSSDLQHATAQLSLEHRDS
# In short: as §1
# ETV3L = molecular target: T7, ETV3L (Homo sapiens, UniProt Q6ZN32 1-361); conditions: protein: recombinant; tags: N-terminal GST; dsDNA, one strand shown
# T7 sequence: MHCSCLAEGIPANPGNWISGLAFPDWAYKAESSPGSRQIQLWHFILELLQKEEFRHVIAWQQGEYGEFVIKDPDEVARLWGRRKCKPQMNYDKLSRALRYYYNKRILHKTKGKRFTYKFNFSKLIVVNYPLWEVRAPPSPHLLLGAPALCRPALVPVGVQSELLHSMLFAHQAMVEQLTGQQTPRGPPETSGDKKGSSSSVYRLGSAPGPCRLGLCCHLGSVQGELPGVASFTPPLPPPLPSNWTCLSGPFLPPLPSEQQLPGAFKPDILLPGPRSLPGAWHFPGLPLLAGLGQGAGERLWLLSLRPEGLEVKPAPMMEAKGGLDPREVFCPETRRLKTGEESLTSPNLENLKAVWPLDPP
# In short: as §1
# ETS2 = molecular target: T8, ETS2 (Homo sapiens, UniProt P15036 1-469); conditions: protein: recombinant; tags: N-terminal GST; dsDNA, one strand shown
# T8 sequence: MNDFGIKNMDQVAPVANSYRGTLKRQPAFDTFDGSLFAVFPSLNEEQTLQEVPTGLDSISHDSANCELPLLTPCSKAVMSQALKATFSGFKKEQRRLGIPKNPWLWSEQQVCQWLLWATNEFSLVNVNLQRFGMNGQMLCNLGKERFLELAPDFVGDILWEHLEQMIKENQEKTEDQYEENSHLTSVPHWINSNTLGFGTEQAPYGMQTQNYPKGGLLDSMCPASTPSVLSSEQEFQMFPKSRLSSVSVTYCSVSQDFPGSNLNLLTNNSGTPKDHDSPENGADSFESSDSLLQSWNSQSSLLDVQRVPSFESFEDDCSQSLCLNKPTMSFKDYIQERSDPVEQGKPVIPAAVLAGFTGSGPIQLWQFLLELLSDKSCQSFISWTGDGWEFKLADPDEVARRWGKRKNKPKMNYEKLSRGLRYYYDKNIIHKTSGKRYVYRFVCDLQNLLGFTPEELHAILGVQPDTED
# In short: as §1
# SPDEF = molecular target: T9, SPDEF (Homo sapiens, UniProt O95238 1-335); conditions: protein: recombinant; tags: N-terminal GST; dsDNA, one strand shown
# T9 sequence: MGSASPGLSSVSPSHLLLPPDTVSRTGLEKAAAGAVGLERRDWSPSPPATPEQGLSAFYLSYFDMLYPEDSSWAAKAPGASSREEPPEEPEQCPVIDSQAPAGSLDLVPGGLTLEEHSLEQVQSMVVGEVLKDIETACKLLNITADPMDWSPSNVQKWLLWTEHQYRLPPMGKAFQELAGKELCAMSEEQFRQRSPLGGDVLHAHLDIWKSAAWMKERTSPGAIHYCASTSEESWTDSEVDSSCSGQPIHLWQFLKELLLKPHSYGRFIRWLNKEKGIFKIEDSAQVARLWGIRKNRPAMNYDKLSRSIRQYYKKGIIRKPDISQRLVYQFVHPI
# In short: as §1
# ETV7 = molecular target: T10, ETV7 (Homo sapiens, UniProt Q9Y603 1-341); conditions: protein: recombinant; tags: N-terminal GST; dsDNA, one strand shown
# T10 sequence: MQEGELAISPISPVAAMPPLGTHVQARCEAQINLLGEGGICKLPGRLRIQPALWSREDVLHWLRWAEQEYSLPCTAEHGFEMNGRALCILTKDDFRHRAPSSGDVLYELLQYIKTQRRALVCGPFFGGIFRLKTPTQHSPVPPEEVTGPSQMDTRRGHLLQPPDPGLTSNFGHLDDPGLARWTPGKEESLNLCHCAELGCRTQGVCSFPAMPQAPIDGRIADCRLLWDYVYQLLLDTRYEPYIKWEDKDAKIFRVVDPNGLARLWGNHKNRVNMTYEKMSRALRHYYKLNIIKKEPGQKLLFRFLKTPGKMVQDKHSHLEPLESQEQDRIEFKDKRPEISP
# In short: as §1
# ELF5 = molecular target: T11, ELF5 (Homo sapiens, UniProt Q9UKW6-2 1-255); conditions: protein: recombinant; tags: N-terminal GST; dsDNA, one strand shown
# T11 sequence: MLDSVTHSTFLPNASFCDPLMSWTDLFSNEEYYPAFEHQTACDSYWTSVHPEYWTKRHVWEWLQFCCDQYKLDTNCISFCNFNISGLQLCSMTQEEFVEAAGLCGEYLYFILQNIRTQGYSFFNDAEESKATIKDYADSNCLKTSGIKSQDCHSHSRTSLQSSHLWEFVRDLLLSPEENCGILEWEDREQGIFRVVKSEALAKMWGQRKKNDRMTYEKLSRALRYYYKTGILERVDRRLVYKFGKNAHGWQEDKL
# In short: as §1
# ETV3 = molecular target: T12, ETV3 (Homo sapiens, UniProt P41162-2 1-143); conditions: protein: recombinant; tags: N-terminal GST; dsDNA, one strand shown
# T12 sequence: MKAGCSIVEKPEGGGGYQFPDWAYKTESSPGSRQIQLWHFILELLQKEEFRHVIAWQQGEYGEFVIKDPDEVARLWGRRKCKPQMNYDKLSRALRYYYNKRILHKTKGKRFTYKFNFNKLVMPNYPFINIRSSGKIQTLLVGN
# In short: as §1
# ETV6 = ETV6 (Homo sapiens, UniProt P41212 1-452); conditions: protein: recombinant; tags: N-terminal GST; dsDNA, one strand shown
# Sequence of ETV6 (P41212 whole entry): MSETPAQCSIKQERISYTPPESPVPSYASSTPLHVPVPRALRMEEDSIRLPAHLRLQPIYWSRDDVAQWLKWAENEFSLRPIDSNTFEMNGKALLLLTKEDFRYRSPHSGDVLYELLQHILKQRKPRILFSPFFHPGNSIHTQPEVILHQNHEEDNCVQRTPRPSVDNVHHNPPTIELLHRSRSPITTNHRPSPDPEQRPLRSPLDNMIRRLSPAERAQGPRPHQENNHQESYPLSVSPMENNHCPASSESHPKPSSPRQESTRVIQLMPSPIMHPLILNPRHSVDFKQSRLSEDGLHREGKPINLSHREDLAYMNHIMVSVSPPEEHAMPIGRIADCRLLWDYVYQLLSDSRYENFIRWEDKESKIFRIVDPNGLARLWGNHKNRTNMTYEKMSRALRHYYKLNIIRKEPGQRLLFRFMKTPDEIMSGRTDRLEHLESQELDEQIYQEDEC
# In short: as §1
sequence,measurement,setting,value
TCCGCC,binding signal,FEV,"1.88 fold enrichment (6-mer frequency, TF over GST control)"
same,binding signal,ETV5,"1.69 fold enrichment (6-mer frequency, TF over GST control)"
same,binding signal,HSF1,"1.04 fold enrichment (6-mer frequency, TF over GST control)"
same,binding signal,SPIC,"1.69 fold enrichment (6-mer frequency, TF over GST control)"
same,binding signal,ELF4,"1.55 fold enrichment (6-mer frequency, TF over GST control)"
same,binding signal,ELK4,"1.45 fold enrichment (6-mer frequency, TF over GST control)"
same,binding signal,ETV2,"1.48 fold enrichment (6-mer frequency, TF over GST control)"
same,binding signal,ELF3,"1.6 fold enrichment (6-mer frequency, TF over GST control)"
same,binding signal,CRX,"1.05 fold enrichment (6-mer frequency, TF over GST control)"
same,binding signal,ETV1,"1.59 fold enrichment (6-mer frequency, TF over GST control)"
same,binding signal,ERF,"1.48 fold enrichment (6-mer frequency, TF over GST control)"
same,binding signal,ETV3L,"1.59 fold enrichment (6-mer frequency, TF over GST control)"
same,binding signal,ETS2,"1.54 fold enrichment (6-mer frequency, TF over GST control)"
same,binding signal,SPDEF,"1.83 fold enrichment (6-mer frequency, TF over GST control)"
same,binding signal,ETV7,"1.49 fold enrichment (6-mer frequency, TF over GST control)"
same,binding signal,ELF5,"2.2 fold enrichment (6-mer frequency, TF over GST control)"
same,binding signal,ETV3,"1.75 fold enrichment (6-mer frequency, TF over GST control)"
same,binding signal,ETV6,"1.63 fold enrichment (6-mer frequency, TF over GST control)"
